Here are results for 100 compounds from PubChem BioAssay AID624483 (NMMLSC, 2012).

SMILES strings stand for the structures. Among all 360,000 compounds or so, about 11,000 (3.1%) were called active. Another 2% or so got no clear call; they are omitted. No stated cut-off is given here; in the data, active means fluorescence intensity above about 16000; inconclusive means no clear call, values can overlap the other calls; inactive means below that. Many of the other results were omitted from the sample, so actives are more common in it than they were.

This test can be described thus: counter-screen for toxin protease inhibitors: compound fluorescence, primary screen, artefact control for toxin protease inhibitor project, biochemical, multiplex microsphere, HTS (AID 624483). Conditions: compound autofluorescence counterscreen, microsphere flow cytometry; active compounds read high.
Regarding `CCOC(=O)Cn1c(SC)nc2sc3c(c2c1=O)CC(C)(C)OC3`, the fluorescence intensity is 6860 (inactive).
In the case of `CCCN1C(=O)C(NC(C)=O)c2cc(OC)ccc21` (stereo not given), the fluorescence intensity is 2550 (inactive).
For the compound `COc1cc(C2NC(=O)NC(c3ccccc3)=C2C(C)=O)c(Br)cc1OCC(N)=O` (stereo not given), the fluorescence intensity was 3130 (inactive).
Regarding `COC(=O)c1nc(NC(=O)c2ccc(F)cc2)n[nH]1`, the fluorescence intensity was 3910 (inactive).
Take `O=S(=O)(N1CCCCC1)N1CCNCC1`: the fluorescence intensity was 9990 (inactive).
For the compound `Cc1ccc(-c2nc3ccc(Br)cn3c2Cc2ccccc2C(F)(F)F)cc1`, the fluorescence intensity is 5850 (inactive).
`O=S1(=O)CC(N2CCN(CCO)CC2)CN1C1CCCC1` (stereo not given): the fluorescence intensity was 5290 (inactive).
With `CCN(CC)C(=O)CSc1nnc(-c2ccc(S(=O)(=O)NCc3ccccc3Cl)cc2)o1` the figure was 16600 (active); with `COC(=O)c1sccc1NC(=O)c1ccc(Cl)cc1`, 2980 (inactive); with `CC(Nc1nc(N2CCOCC2)nc2ccccc12)c1ccccc1` (stereo not given), 4260 (inactive).
`Cc1ccc(CN2CCN(c3ccccc3Cl)CC2)o1`: the fluorescence intensity was 3970 (inactive).
In the case of `COc1cccc(C(NC(C)=O)c2nc(-c3cnc4ccccc4c3)cs2)c1` (stereo not given), the fluorescence intensity is 3770 (inactive).
Regarding `Cc1cc2c(cc1C)N1C(=O)c3cc4ccccc4cc3NC(=O)C1C(=O)N2` (stereo not given), the fluorescence intensity is 5850 (inactive).
For `Cc1cccc(NC(=O)C2CCN(S(=O)(=O)c3cccc4cccnc34)CC2)c1` the value was 5170 (inactive).
For `Cc1ccc(SCC2=NNC(=O)C2)cc1` the value was 22700 (active).
With `Cc1ccccc1S(=O)(=O)NC(=O)C1(C)CCN1C(=O)Cc1ccc(Cl)cc1Cl` (stereo not given) the figure was 3450 (inactive).
On to `CCOC(=O)N/N=C1\CC(C)S(=O)(=O)c2ccc(Cl)cc21` (stereo not given), for which the fluorescence intensity was 3940 (inactive).
Turning to `CO/N=C/c1ccc(N2CCN(C(=O)c3cccc(Cl)c3)CC2)c([N+](=O)[O-])c1`, the fluorescence intensity was 22700 (active).
With `COc1ccc(C(=O)N2CCCN(C)CC2)c(OC)c1`, the fluorescence intensity was 4060 (inactive).
With `c1ccc2c(CSCc3nc4ccccc4[nH]3)cccc2c1` the figure was 21700 (active).
With `CCN(CC)C(=O)C1=C(C)N(Cc2ccc(C(C)(C)C)cc2)C(=O)C(CC(=O)NCc2cccc3ccccc23)C1` (stereo not given) the figure was 3960 (inactive).
Regarding `O=C(O)c1cc(S(=O)(=O)NC2CCCc3ccccc32)ccc1O` (stereo not given), the fluorescence intensity was 3070 (inactive).
Regarding `COc1ccc(NC(=O)NCc2ccc3c(c2)OCO3)c(OC)c1`, the fluorescence intensity was 5960 (inactive).
As for `Cc1ccc(S(=O)(=O)N(C)CC(=O)OCC(=O)N2CC(=O)Nc3ccccc32)cc1`, the fluorescence intensity is 4160 (inactive).
For `CCc1nc2c(OCCOc3ccccc3)cccn2c1N(C)C(=O)c1ccccc1F`, the fluorescence intensity is 3430 (inactive).
On to `COc1ccc(OC)c(C(O)c2ncc(-c3cccc(C(F)(F)F)c3)[nH]2)c1` (stereo not given), for which the fluorescence intensity was 3890 (inactive).
Consider `CCCOc1ccc(C2NC(=O)NC(c3ccccc3)=C2C(C)=O)cc1OCC` (stereo not given), for which the fluorescence intensity was 16800 (active).
`Cc1noc(C)c1CSc1nnc2ccc3ccccc3n12`: the fluorescence intensity is 23000 (active).
Turning to `CCc1ccnc(NS(=O)(=O)c2ccc3c(c2)OCCO3)c1`, the fluorescence intensity was 6030 (inactive).
Consider `Cc1nc(C(F)(F)F)ccc1C(=O)N1CCC1(C)C(=O)NS(=O)(=O)c1ccccc1` (stereo not given), for which the fluorescence intensity was 2950 (inactive).
For `Cc1ccccc1OCc1nnc(SCC(=O)N2c3ccccc3Sc3ccc(Cl)cc32)o1`, the fluorescence intensity was 20200 (active).
With `CC(=O)NN=C(C)c1ccc(NC(=O)C2CC2)cc1`, the fluorescence intensity is 3420 (inactive).
Consider `COCCCn1c(SCc2cccc(OC)c2)nc2cc(OC)c(OC)cc2c1=N`, for which the fluorescence intensity was 23400 (active).
With `O=C(CCC(=O)OCc1ccc(Cl)cc1)Nc1ccccc1` the figure was 2700 (inactive); with `COC(=O)[C@]12CCCCC=C1N(Cc1cccc3ccccc13)C(=O)[C@H](CC(=O)N1CCOCC1)C2`, 4200 (inactive).
For `CCCC(C)C(=O)NCc1ccncc1` (stereo not given), the fluorescence intensity is 2180 (inactive).
With `CCOC(=O)[C@]12CCCC=C1N(Cc1ccc3c(c1)OCO3)C(=O)[C@H](CC(=O)NCc1cccs1)C2` the figure was 4370 (inactive); with `Cc1ccc(S(=O)(=O)NCCC(=O)NCc2ccc(Cl)cc2)cc1C`, 4140 (inactive); with `O=C(Nc1cc(Br)ccc1F)c1nc[nH]c1C(=O)NCc1ccccc1`, 4670 (inactive).
Regarding `O=C1NC[C@H](Cc2ccc(O)cc2)N(C[C@@H]2CCCN2C[C@H](Cc2ccccc2)N2C[C@H](Cc3ccccc3)N(CC3CCCCC3)C(=O)C2=O)C1=O`, the fluorescence intensity was 7010 (inactive).
For `CN1CCN(c2ccc3c(c2)OC[C@H](Cc2ccccc2)NS3(=O)=O)CC1` the value was 5440 (inactive).
In the case of `NC(c1csc(NC(=O)Nc2ccccc2Oc2ccccc2)n1)c1ccccc1Cl` (stereo not given), the fluorescence intensity is 3590 (inactive).
As to `COc1cccc(-c2ccc3c(c2)N(Cc2ccccc2OC)C(=O)C(C)S3)c1` (stereo not given), the fluorescence intensity was 4210 (inactive).
Turning to `O=C1NC[C@H](CCCCN2CCN(CCc3ccccc3)C(=O)C2=O)N(CC2CCCCC2)C1=O`, the fluorescence intensity is 5200 (inactive).
`CC[C@]12c3[nH]c4cc(CCC(=O)N(C)C)ccc4c3CCN1C(=O)[C@@H](CC(=O)NCCCn1ccnc1)C[C@@H]2C(=O)N1CCN(C(=O)C2CC2)CC1`: the fluorescence intensity was 3900 (inactive).
Consider `C#CCCCc1nc2ccccc2c(=O)n1N`, for which the fluorescence intensity is 2060 (inactive).
`CCn1nc(C)c(NC(=O)/C=C/c2ccc(OC)c(COc3ccc(Br)cc3)c2)c1C`: the fluorescence intensity is 24100 (active).
With `Cc1[nH]c(C)c(S(=O)(=O)N2CCN(c3cccc(C(F)(F)F)c3)CC2)c1C(=O)N1CCCCC1` the figure was 5140 (inactive).
As for `CCOc1ccc(NC(=O)c2ccc(NC(=O)C3CCCO3)cc2)cc1` (stereo not given), the fluorescence intensity was 5940 (inactive).
In the case of `CCCCC(C(=O)NC(C)(C)C)N(Cc1ccccc1)C(=O)c1snc(C(N)=O)c1N` (stereo not given), the fluorescence intensity is 3460 (inactive).
For the compound `O=C(CCn1c(=S)[nH]c2ccccc2c1=O)NCCCN1CCCC1=O`, the fluorescence intensity is 22700 (active).
For `COc1ccc(NC(=O)CCS(=O)(=O)c2cc3c(cc2Cl)NC(=O)CO3)cc1OC`, the fluorescence intensity was 4470 (inactive).
`Cc1nn(-c2ncc(C(F)(F)F)cc2Cl)c(=O)n1-c1ccccc1`: the fluorescence intensity is 2340 (inactive).
As to `CC1(C)CC(=O)C=C(NC2CC(C)(C)NC(C)(C)C2)C1`, the fluorescence intensity was 11500 (inactive).
For the compound `Cc1cc(Cl)ccc1NNC(=O)c1snnc1C`, the fluorescence intensity was 3890 (inactive).
For `C[C@H](CO)N1C[C@H](C)[C@@H](CN(C)Cc2ccc(-c3ccccc3)cc2)Oc2ccc(NC(=O)Cn3cnnn3)cc2C1=O`, the fluorescence intensity is 3780 (inactive).
Consider `COc1ccc(O)c(C=Nc2cc(C)on2)c1`, for which the fluorescence intensity is 22400 (active).
As to `CCOc1cccc(-c2nn3c(-c4ccccn4)nnc3s2)c1`, the fluorescence intensity was 16800 (active).
`COCCCNC(=O)c1cccc2c(-c3ccc(O)c(OC)c3)coc12`: the fluorescence intensity is 3660 (inactive).
As for `COC(=O)[C@]12CCCCC=C1N(Cc1ccco1)C(=O)[C@H](CC(=O)NCC1CCCCC1)C2`, the fluorescence intensity is 4680 (inactive).
For the compound `O=C(Nc1ccccc1)c1ccc2nsnc2c1`, the fluorescence intensity was 16300 (active).
As to `Cn1c(C(=O)NCCCN2CCCCC2)cc2sccc21`, the fluorescence intensity was 8510 (inactive).
With `COc1ccc(S(=O)(=O)n2cnc3ccccc32)c(C)c1` the figure was 3080 (inactive); with `O=C(N1CCOCC1)N(Cc1ccccc1)c1ccccn1`, 3710 (inactive).
Turning to `CCN(CC)C(=O)c1ccc(NC(=O)c2sccc2-c2ccccc2)cc1`, the fluorescence intensity was 4580 (inactive).
Turning to `O=C(CSc1nnc(-c2cnccn2)n1Cc1ccco1)c1ccc(Cl)c(Cl)c1`, the fluorescence intensity is 9950 (inactive).
Consider `O=C(NCc1ccccc1)C1c2ccccc2OCC(=O)N1C1CC1` (stereo not given), for which the fluorescence intensity was 5460 (inactive).
In the case of `Cc1ccn(-c2cccc(-n3ccc(C)n3)n2)n1`, the fluorescence intensity was 2160 (inactive).
On to `CCCCCCN1CCN(C2CN(Cc3cn(CCCCCC)nn3)S(=O)(=O)C2)CC1` (stereo not given), for which the fluorescence intensity is 5850 (inactive).
For `CCN(Cc1cc2cc(C)ccc2[nH]c1=O)S(=O)(=O)c1ccccc1` the value was 16600 (active); for `Cc1cc(=O)oc2cc(NC(=O)C(C)Oc3ccccc3)ccc12` (stereo not given), 5330 (inactive).
With `N#Cc1ccc(C(c2ccc(C#N)cc2)n2cncn2)cc1` the figure was 5930 (inactive); with `Nc1cc(N)nc(SCc2ccc(Cl)cc2)n1`, 4250 (inactive).
Take `O=S(=O)(NC1CCCCC1)c1ccc(F)c2ccccc12`: the fluorescence intensity was 17400 (active).
Consider `CC(C)CN1CCC1(C)C(=O)Nc1ccc(OC(F)F)cc1` (stereo not given), for which the fluorescence intensity is 3880 (inactive).
With `Cn1c(CC(=O)Nc2ccc(F)cc2)nnc1SCC(=O)NC1CCCCC1` the figure was 3940 (inactive).
For `CC1(C(=O)NS(=O)(=O)c2ccc(Cl)cc2)CCN1C(=O)CC1CCCC1` (stereo not given), the fluorescence intensity is 3020 (inactive).
With `Cc1c(C=O)c2ccccc2n1CC(=O)O`, the fluorescence intensity is 4440 (inactive).
As to `O=C(c1ccc2c(c1)OCCO2)C1CCN(S(=O)(=O)c2cccc(F)c2)CC1`, the fluorescence intensity was 17000 (active).
In the case of `OC[C@H]1O[C@@H](c2nc(-c3nc(-c4ccc(F)cc4)no3)cs2)[C@H](O)[C@@H](O)[C@H]1O`, the fluorescence intensity was 4000 (inactive).
Regarding `CC(OC(=O)CN1C(=O)C2CCCCC2C1=O)C(=O)Nc1ncc(Cl)cc1Cl` (stereo not given), the fluorescence intensity was 23500 (active).
With `CC(C)(O)C#Cc1ccc(CNC[C@H]2O[C@@H](n3cnc4c(=O)[nH]c(N)nc43)[C@H](O)[C@@H]2O)s1`, the fluorescence intensity is 6310 (inactive).
Turning to `O=C(NCCCN1CCOCC1)c1cc(-c2cccc(O)c2)on1`, the fluorescence intensity was 2910 (inactive).
Turning to `c1ccc(COc2ccccc2CNCc2cccnc2)cc1`, the fluorescence intensity is 7500 (inactive).
As to `N#CC1=C(N)Oc2cc(O)ccc2C1C1CCCCC1` (stereo not given), the fluorescence intensity is 4810 (inactive).
With `O=C(CCNC(=O)c1ccc(Cl)cc1)NC1CCCc2ccccc21` (stereo not given), the fluorescence intensity is 5920 (inactive).
With `CCC(C(=O)N1CCN(S(=O)(=O)c2sc(C(=O)O)c(C)c2C(=O)O)CC1)c1ccccc1` (stereo not given), the fluorescence intensity was 9090 (inactive).
For the compound `O=C(CN1C(=O)NC(Cc2ccccc2)(Cc2ccccc2)C1=O)NCC1CCCCC1`, the fluorescence intensity was 20200 (active).
For `CCOC(=O)c1cnc(SCC(=O)Nc2ccccc2C(=O)OC)nc1N` the value was 4740 (inactive); for `CC1(C(=O)NS(=O)(=O)c2cccc(OC(F)F)c2)CCN1C(=O)C1CC1` (stereo not given), 3660 (inactive); for `O=C(O)c1ccc(NC(=O)c2cccs2)cc1`, 23200 (active).
For the compound `CCCC(=O)N1CCC1(C)C(=O)NCc1ccc(SC)cc1` (stereo not given), the fluorescence intensity is 4000 (inactive).
For `O=C(/C=C/[C@H]1O[C@@H](n2cnc3c(NC(=O)c4ccccc4)ncnc32)[C@H](O)[C@@H]1O)NCc1ccccc1`, the fluorescence intensity was 6020 (inactive).
For the compound `Cc1ccc(CN2CC(N3CCC(Cc4ccccc4)CC3)CS2(=O)=O)cc1` (stereo not given), the fluorescence intensity was 6680 (inactive).
Consider `O=C(Nc1ccc(Cl)cc1)c1csc([C@@H]2O[C@H](CO)[C@H](O)[C@H](O)[C@H]2O)n1`, for which the fluorescence intensity was 3610 (inactive).
With `Oc1cccc2cc(-c3ccncc3)cnc12`, the fluorescence intensity was 2990 (inactive).
As to `Cn1c(CN2CCOCC2)nc2cc(NC(=O)c3ccc(Cl)cc3)ccc21`, the fluorescence intensity was 4450 (inactive).
For `CCc1ccc(-c2nnn(Cc3nn[nH]n3)n2)cc1`, the fluorescence intensity is 20100 (active).
With `O=C(CN(CC1CCCO1)C(=O)CNS(=O)(=O)c1ccccc1)NCc1ccccc1` (stereo not given), the fluorescence intensity is 4900 (inactive).
With `CC1(C(=O)NS(=O)(=O)c2cccc(OC(F)F)c2)CCN1C(=O)COc1ccc(Cl)cc1` (stereo not given), the fluorescence intensity was 2870 (inactive).
